Assay outcomes as filed in PubChem.
L3MBTL1 block: qHTS Assay for the Inhibitors of L3MBTL1. Lethal(3)malignant brain tumor-like protein 1 (Homo sapiens), Q9Y468. AlphaScreen L3MBTL1–H3K9me1 peptide binding. Potency, µM (highest dose often 57.1 µM), inactives show at the top dose activity, negative = inhibition, actives largely listed as inhibitors. 0.66% of 230,000 active. AID 485360, 2010; further: nearly all actives have a fitted effect of over 60% in size
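L3MBTL1 (50 nM) pre-complexed 30 min with biotinylated H3(1-15)K9me1 peptide (75 nM), then compounds added for 30 min at room temperature; AlphaScreen streptavidin donor/nickel chelate acceptor beads (10 ug/mL final) read after 30 min dark incubation.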
RECQ1 inh-1: qHTS Assay for Inhibitors of RecQ-Like Dna Helicase 1 (RECQ1) | ATP-dependent DNA helicase Q1 (Homo sapiens), P46063 | 0.54% of 240,000 active | AID 2549, 2010 | Potency, µM (highest dose often 57.3 µM), for inactives: at the top dose activity, negative = inhibition, most hits filed as inhibitors | RECQ1 DNA unwinding, red fluorescence kinetic read;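 further: plate controls were vehicle for no effect and no enzyme for full effect; nearly all actives have a fitted effect of over 30% in size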
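RECQ1T1 50 nM; forked duplex (20 bp + 30-nt ss tails) 200 nM, ATP 2 mM final; pH 8.0, 2 mM MgCl2, 2.5 ug/ml poly(dI-dC); 15 min compound preincubation; discontinuous kinetic read over 2 h at RT.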
BLM inh: qHTS Assay for Inhibitors of Bloom's syndrome helicase (BLM); RecQ-like DNA helicase BLM (Homo sapiens), P54132; recombinant BLM DNA unwinding, fluorescence dequenching; 0.2% of 350,000 active; Potency, µM (doses to about 56.1 µM), inactives show at the top dose activity change, negative = inhibition, actives largely listed as inhibitors;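 further: plate controls were vehicle for no effect and no enzyme for full effect; nearly all actives have a fitted effect of over 35% in size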
WRN helicase inh: qHTS for Inhibitors of WRN Helicase; 0.46% of 360,000 active; AID 651768, 2012; Bifunctional 3'-5' exonuclease/ATP-dependent helicase WRN (Homo sapiens), Q14191; Potency, µM (titrated, usually from 114 µM), for inactives: top-dose activity change, negative = inhibition, actives largely listed as inhibitors; WRN helicase unwinding, fluorescent forked duplex, kinetic; further: nearly all actives have a fitted effect of over 55% in size
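Screening of the MLSMR collection measured strand separation of a quenched forked DNA duplex (100 nM) by 20 nM WRN with 2 mM ATP, all final. Compounds were preincubated with enzyme 15 min at room temperature.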
APE1 inh: qHTS Assay for Inhibitors of the Human Apurinic/apyrimidinic Endonuclease 1 (APE1); 0.35% of 350,000 active; recombinant APE1, TAMRA/BHQ-2 abasic DNA cleavage fluorescence; DNA repair nuclease/redox regulator APEX1 (Homo sapiens), P27695; Potency, µM (highest dose often 65.8 µM), without a hit: at the highest dose activity change, negative = inhibition, usual class: inhibitors; AID 2517, 2012;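 further: plate controls were vehicle for no effect and reference inhibitor for full effect; nearly all actives have a fitted effect of over 55% in size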
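Step 1: APE1 (0.75 nM) with compound, 15 min RT. Step 2: add 50 nM fluorophore/quencher THF duplex. Step 3: three fluorescence reads 60 s apart (525/598 nm); read 3 minus read 1 = reaction progress.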
RECQ1 conf: Confirmation qHTS Assay for Inhibitors of RecQ-Like Dna Helicase 1 (RECQ1); Potency, µM (series often up to 229 µM), for inactives: at the top dose activity change, negative = inhibition, usual class: inhibitors; 28% of 610 active; RECQ1 helicase DNA unwinding, fluorescence; shares compounds with RECQ1 inh-1; AID 2708, 2010; further: nearly all actives have a fitted effect of over 45% in size
RECQ1 ADP FP: Counterscreen for RECQ1 Inhibitors: ADP Fluorescence Polarization Displacement Assay; AID 2711, 2010; Potency, µM (highest dose often 228 µM), inactives show top-dose activity change, negative = inhibition, most hits filed as inhibitors; 27% of 530 active; ADP fluorescence polarization displacement counterscreen; shares compounds with RECQ1 inh-1; further: nearly all actives have a fitted effect of over 45% in size
RECQ1 inh-2: Confirmation qHTS Assay for Inhibitors of RecQ-Like Dna Helicase 1 (RECQ1) - Round 2 Cherry Picks. shares compounds with RECQ1 inh-1. recombinant RECQ1 DNA unwinding, red fluorescence. Potency, µM (series often up to 119 µM), for the others: top-dose activity, negative = inhibition, hits mostly inhibitors. 15% of 1,100 active; further: nearly all actives have a fitted effect of over 50% in size
* = called active by the depositor; i = inactive; ? = inconclusive; nt = not tested or not shown; + = active, no number; [ ] = dose if it differs, or a comment. A selection: hits, their analogues and other compounds. The true share with any hit is near 0.92%. The call rests on the fitted dose curve; in most records, active means well fitted curve in the direction sought with a large enough effect; inconclusive means small, poorly fitted or top-dose-only effect, or another doubt; inactive means no such curve, though single readings can be large; an effect the other way counts as inactive or inconclusive. Unless noted, on the % scale 0 is the no-effect control and ±100 the full control effect; potency means the concentration at half of the fitted maximal effect.

SMILES	L3MBTL1 block	RECQ1 inh-1	BLM inh	WRN helicase inh	APE1 inh	RECQ1 inh-2	others
CN1CCN(C(=O)c2cccc(-c3ccc4nncn4c3)c2)CC1	nt	nt	nt	-3%	nt	nt
CC1CN(S(=O)(=O)c2ccc(C(=O)Nc3ccc(S(=O)(=O)Nc4nccs4)cc3)cc2)CC(C)O1 (stereo unspecified)	-13%	7%	-3%	-1%	-11%	nt	RECQ1 conf=-4%;RECQ1 ADP FP=7%
COC(=O)C1=C(C(=O)OC)[C@@H]2N(Cc3ccccc3)c3ccccc3[C@@]23C[C@@H](C(=O)OC)N=C3N1	nt	?	0%[12.4 µM]	-8%	-3%[12.4 µM]	-8%
Cc1ccc(NC(=O)c2c3c(nc4ccccc24)CCC3)cc1S(=O)(=O)N(C)C	nt	?	-12%	-3%[11.6 µM]	?	?
CCC(C(=O)NCc1ccccc1Cl)n1nc(C)c2sc3ccccc3c2c1=O (stereo unspecified)	nt	nt	-4%	nt	nt	nt
O=C1C(=Cc2ccc(Br)o2)C(=O)c2ccccc21	3.2µM*	8.9µM*	-2%	8.9µM*	8.9µM*	nt	RECQ1 conf=?
Cc1[nH][nH]c(=O)c1C(c1ccc(-c2ccc(Cl)c(Cl)c2)o1)c1c(C)[nH][nH]c1=O	nt	?	-26%	0%	?	?
C/C(=N\N=C(c1ccccc1)c1ccccc1)c1cccs1	-4%	18µM*	-9%	-5%[57.1 µM]	-1%	nt	RECQ1 conf=-4%[114 µM];RECQ1 ADP FP=-9%[91.9 µM]
C/C(CC(=O)N1CCN(C=O)CC1)=N\NC(=O)c1ccc([N+](=O)[O-])cc1	9%	-12%	-5%	6%	6%	nt
O=C(O)c1ccc(C2NCC(c3ccccc3Cl)c3c2[nH]c2ccccc32)cc1 (stereo unspecified)	-8%	i	-6%	-6%	10%	nt
CCN(CC)C(=O)CSc1nc2ccc(NC(=O)CSc3nccn3C)cc2s1	?	20µM*	-12%	-16%	0%	-13%	RECQ1 conf=?;RECQ1 ADP FP=?
O=C(CN1CCN(c2ccc(F)cc2)CC1)Nc1ccc2c(c1)OCCO2	nt	nt	2%	1%	-8%	nt
COc1cc(OC)cc(C(=O)NNC(=O)c2ccc(S(=O)(=O)N3CC(C)OC(C)C3)cc2)c1 (stereo unspecified)	nt	0%	1%	3%	-12%	nt	RECQ1 conf=10%;RECQ1 ADP FP=-1%
CCCCn1c(NC(=O)c2ccccc2Cl)c(C#N)c2nc3ccccc3nc21	19%	?	?	-35%	?	nt
CN1/C(=C\C(=O)COC(=O)Cn2nnc(-c3ccccc3)n2)C(C)(C)c2ccccc21	-1%	?	-15%	50µM*	-10%	45µM*
CCCCN1C=CC(=C2C(=O)c3ccccc3C2=O)C=C1	nt	?	-1%	-4%	4%	-12%
c1csc(Cc2nn3c(-c4n[nH]c5c4CCC5)nnc3s2)c1	nt	14µM*	-19%	-36%	-1%	-17%	RECQ1 ADP FP=-10%[91.9 µM]
COc1ccc(/C=C/C(=O)c2cc(Br)ccc2O)cc1OC	-21%	i	-14%	-5%	-9%	nt
Cc1cc(=O)c2c(O)c3c(O)cc(=O)c4c3c3c(cc(O)c1c23)C(C)(C)C=4O	nt	1.8µM*	7.1µM*	nt	6%	i	RECQ1 conf=+;RECQ1 ADP FP=0.32µM*
Cc1cc(NC(=O)CSc2nnc(-c3ccc(S(=O)(=O)N4CCCC4)cc3)n2C)no1	-4%	-7%	1%	0%	2%	nt	RECQ1 conf=-4%;RECQ1 ADP FP=3%
Cc1ccc(-c2csc(NC(=O)C3=NN(c4ccccc4)C(=O)CC3)n2)cc1	-14%	?	-6%	-1%	9%	-13%
[O-][n+]1c2c(nn1-c1ccccc1)/C(=N/O)CCC2	5%	i	-1%	-2%	2%	nt
Cc1cc(C)c(S(=O)(=O)NCc2ccc3c(c2)cc(C)n3C)c(C)c1	-10%	?	-15%	?	-3%	56µM*
CS(=O)(=O)N(CC(=O)Nc1ccc(CC#N)cc1)c1ccc(C23CC4CC(CC(C4)C2)C3)cc1	-9%	7.9µM*	-13%	-14%	5%	?
COc1ccccc1CN1C(=O)c2cccc3cccc(c23)C1=O	-2%	25µM*	-1%	-32%[57.1 µM]	2%	4%
SMILES	L3MBTL1 block	RECQ1 inh-1	BLM inh	WRN helicase inh	APE1 inh	RECQ1 inh-2	others
Cc1cccc(N2CCN(C(=O)Cc3ccc(-n4c(=O)[nH]c5ccsc5c4=O)cc3)CC2C)c1 (stereo unspecified)	1%	-7%	2%	-6%	14%	nt	RECQ1 conf=-4%;RECQ1 ADP FP=3%
CC1(C)S[C@@H]2[C@H](NC(=O)[C@@H](N)c3ccc(O)cc3)C(=O)N2[C@H]1C(=O)O	nt	-2%[25.9 µM]	0%[21.4 µM]	nt	0%[21 µM]	nt
O=C(CN1CCN(c2ccc(O)cc2)CC1)Nc1ccc2c(c1)OCCO2	-7%	?	-3%	-5%	?	-11%
Cc1cccc2cc(C3CC(c4ccco4)=NN3S(C)(=O)=O)c(Cl)nc12 (stereo unspecified)	-14%	i	-12%	-32%	?	nt
NC(=O)c1ccc(-c2nnn(CC(=O)Nc3cccc(S(=O)(=O)N4CCCC4)c3)n2)cc1	-2%	nt	nt	4%	12%	nt
Cc1ccc(-n2c(Cc3cccn3C)nnc2SCC(=O)N2CCc3ccccc32)cc1	0%	0.22µM*	-17%	-2%	9%	-9%	RECQ1 conf=17%[114 µM];RECQ1 ADP FP=14%[91.9 µM]
O=C(O)/C=C\C(=O)Nc1ccc(Oc2ccccc2)cc1	0%	-1%	2%	1%	-3%	nt
Cc1ccc(C)c(N2CCN(C(=O)c3ccc4nc(-c5ccco5)c(-c5ccco5)nc4c3)CC2)c1	-13%	i	?	-31%	15%	nt
O=C(Cc1c(F)cccc1Cl)Nc1cccc(S(=O)(=O)NC2=NCCCCC2)c1	-2%	nt	nt	3%	21%	nt
